Experimental data: PubChem BioAssay AID1210 (NMMLSC, 2008)
Calls of active or inactive are those of the source.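 How the source made its calls: active means blocks over 70% of labeled estradiol binding at 10 µM, or over a set limit at 100 nM; inactive means the rest.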

What follows are molecules tested against Estrogen receptor beta (Homo sapiens) (UniProt Q92731) (assay: displacement of fluorescent estrogen from ERbeta – cell-based, Cos7 ERbeta-GFP, flow cytometry, primary screen (AID 1210;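 further: 0% = DMSO vehicle wells and 100% = complete loss of labeled estradiol signal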)). Details: fluorescent estrogen binding, at 10 µM, stronger effect = higher value.
Chain of Estrogen receptor beta (Homo sapiens) (Q92731 whole entry, looked up): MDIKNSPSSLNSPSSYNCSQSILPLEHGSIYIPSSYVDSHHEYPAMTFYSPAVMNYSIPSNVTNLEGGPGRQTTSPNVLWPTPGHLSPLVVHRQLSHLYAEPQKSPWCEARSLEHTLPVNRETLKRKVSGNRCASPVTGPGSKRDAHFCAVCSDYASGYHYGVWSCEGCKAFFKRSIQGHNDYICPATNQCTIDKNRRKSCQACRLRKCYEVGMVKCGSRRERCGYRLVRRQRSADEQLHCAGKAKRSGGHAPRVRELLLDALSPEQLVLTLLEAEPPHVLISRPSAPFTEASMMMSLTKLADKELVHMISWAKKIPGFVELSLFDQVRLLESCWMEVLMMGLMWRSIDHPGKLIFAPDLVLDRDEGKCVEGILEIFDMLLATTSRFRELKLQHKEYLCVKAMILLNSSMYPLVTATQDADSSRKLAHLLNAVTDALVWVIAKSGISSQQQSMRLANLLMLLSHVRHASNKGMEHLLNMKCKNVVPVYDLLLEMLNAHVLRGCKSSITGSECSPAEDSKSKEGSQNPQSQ

Row | Compound | inhibition
1 | O=C(O)c1cccc2c1NC(c1cccc([N+](=O)[O-])c1)C1CC(Sc3ccccc3[N+](=O)[O-])C(Cl)C21 (stereo not given) | 67% (inactive)
2 | COc1ccc2[nH]cc(CCN=C(N)N)c2c1 | 16% (inactive)
3 | N=c1c[n+](CCc2ccc(O)cc2)[n-]o1 | 29% (inactive)
4 | COc1cc2c(cc1OC)CC(C)(C)NC2 | 11% (inactive)
5 | CC1(C)CC(CCNCc2ccc3c(c2)OCO3)(Cc2ccccc2)CCO1 (stereo not given) | 16% (inactive)
6 | CC(=O)c1ccc2c(c1)C1C(Cl)C(Sc3ccccc3[N+](=O)[O-])CC1C(C(=O)O)N2 (stereo not given) | 34% (inactive)
7 | COc1ccc(CC2NCCc3cc(OC)c(OC)cc32)cc1OC (stereo not given) | 10% (inactive)
8 | COc1ccc(Cn2c(N)c(C(=O)NCc3ccco3)c3nc4ccccc4nc32)cc1 | 64% (inactive)
9 | CCOc1ccccc1N1C(=O)NC(=O)C(CCc2ccncc2)(CCc2ccncc2)C1=O | 41% (inactive)
10 | CCNCC1(c2ccc(OC)c(OC)c2)CCCC1 | 14% (inactive)
11 | CC(=O)c1ccc2c(c1)C1C(Cl)C(Sc3ccccc3[N+](=O)[O-])CC1C(c1ccccc1)N2 (stereo not given) | 33% (inactive)
12 | Cc1ccc2c(c1Cl)NC(C(=O)O)C1CC(Sc3ccccc3[N+](=O)[O-])C(Cl)C21 (stereo not given) | 21% (inactive)
13 | O=C1C2CCN(CC2)C1Cc1ccc(O)cc1 (stereo not given) | 19% (inactive)
14 | COc1ccc(C2(CN)CCCC2)cc1OC | 8% (inactive)
15 | CC(=O)c1ccc2c(c1)C1C(Cl)C(Sc3ccccc3[N+](=O)[O-])CC1C(c1ccccc1[N+](=O)[O-])N2 (stereo not given) | 36% (inactive)
16 | O=C(O)c1ccc2c(c1)C1C(Cl)C(Sc3ccccc3[N+](=O)[O-])CC1C(c1cccc([N+](=O)[O-])c1)N2 (stereo not given) | 0% (inactive)
17 | C[C@H]1CCC[C@@H](O)CCC/C=C/c2cc(O)cc(O)c2C(=O)O1 | 71% (active)
18 | O=C(O)c1cccc2c1NC(C(=O)O)C1CC(Sc3ccccc3[N+](=O)[O-])C(Cl)C21 (stereo not given) | 0% (inactive)
19 | COc1ccc(C2(CN)CCCC2)cc1 | 5% (inactive)
20 | Cc1ccc(S(=O)(=O)Cc2ccc(C(=O)N3CCC4(CC3)OCCO4)o2)cc1 | 56% (inactive)
21 | NC(=O)c1ccc(N=Nc2c(O)[nH]c(=O)[nH]c2=O)cc1 | 11% (inactive)

Same assay, conditions: fluorescent estrogen binding, ligand binding inhibition, at 0.1 µM, stronger effect = higher value

Row | Compound | inhibition [%]
22 | O=C(O)c1cccc2c1NC(c1cccc([N+](=O)[O-])c1)C1CC(Sc3ccccc3[N+](=O)[O-])C(Cl)C21 (stereo not given) | 11
23 | COc1ccc(Cn2c(N)c(C(=O)NCc3ccco3)c3nc4ccccc4nc32)cc1 | 13
24 | CCOc1ccccc1N1C(=O)NC(=O)C(CCc2ccncc2)(CCc2ccncc2)C1=O | 35
25 | CC(=O)c1ccc2c(c1)C1C(Cl)C(Sc3ccccc3[N+](=O)[O-])CC1C(c1ccccc1)N2 (stereo not given) | 22
26 | CC(=O)c1ccc2c(c1)C1C(Cl)C(Sc3ccccc3[N+](=O)[O-])CC1C(c1ccccc1[N+](=O)[O-])N2 (stereo not given) | 6
27 | O=C(O)c1ccc2c(c1)C1C(Cl)C(Sc3ccccc3[N+](=O)[O-])CC1C(c1cccc([N+](=O)[O-])c1)N2 (stereo not given) | 6
28 | C[C@H]1CCC[C@@H](O)CCC/C=C/c2cc(O)cc(O)c2C(=O)O1 | 62
29 | Cc1ccc(S(=O)(=O)Cc2ccc(C(=O)N3CCC4(CC3)OCCO4)o2)cc1 | 7
30 | NC(=O)c1ccc(N=Nc2c(O)[nH]c(=O)[nH]c2=O)cc1 | 17
